Results: PubChem BioAssay AID540352 (National Center for Advancing Translational Sciences (NCATS), 2011)
Results filed as inconclusive are left out. Values without a mark were called inactive. The source made the active and inactive calls. Calls follow the shape of the dose curve; as a rule, active = well fitted inhibition curve with a large enough effect; inconclusive = small, poorly fitted or top-dose-only effect; inactive = no such curve, though single readings can be large or run the other way.

assay: qHTS for Inhibitos of Bacillus subtilis Sfp phosphopantetheinyl transferase (PPTase): Chemistry Optimization Followup in B. Subtilis 168; details: B. subtilis 168 growth, BacTiter-Glo luminescence, 5 h; series mostly up to 114 µM; activity change, negative = inhibition: at the top concentration
Excerpt: Phosphopantetheinyl transfer is a process essential to cellular viability and maintenance. Cell-permeable and stable compounds acting as PPTase inhibitors are anticipated to be antimicrobial agents in organisms with complimenting genotypes. […] This experiment evaluated a series of test compounds for antimicrobial activity with B. subtilis 168 (genotype: acpS+ and sfp-), a strain that contains a frameshift mutation in the sfp locus and thus requires a functional AcpS gene product for viability. [Mootz HD, 2001] This strain is expected to be sensitized to cell-permeable AcpS inhibitors, and insensitive to Sfp inhibitors. NIH Chemical Genomics Center [NCGC] NIH Molecular Libraries Probe Centers Network [MLPCN] MLPCN Grant: MH083266-01 Assay Submitter (PI): Michael Burkart, University of California, San Diego
Innoculum preparation. Bacillus subtilis 168 is maintained on lysogeny broth (LB) solidified by the addition of 1.5% w/v agar. Single colonies were used to LB medium (2 mL) and shaken overnight at 30 masculineC. In the morning, this culture (100 ul) was used to seed a fresh LB medium (10 mL) and was shaken at 30 masculineC until the culture OD600 reached 0.5. This culture was diluted 1:100 in fresh LB medium to provide the inoculum below. Bacterial susceptibility. LB medium (2 uL) is dispensed into wells of a sterile white 1536-well plate. Test compounds (23 nL) prepared as serial dilutions in DMSO are added to the plate by pintool transfer. Innoculum (2 uL) is added, the plates are covered with a vented Kalypsys assay lid and incubated at 30 masculineC. After 5 h, Bac-Titer Glo (4 uL; Promega Corp, Madison, WI) is added to the plates. They are incubated 10 minutes at room temperature and then the luminescence detected in a ViewLux multimodal plate reader.

SMILES | Potency | activity change, negative = inhibition [%]
FC(F)(F)c1cccc(N2CCN(C(=S)Nc3cc(C(F)(F)F)ccn3)CC2)c1 | 13.2 µM (active) | 
Cc1cc(C)nc(NC(=S)N2CCN(c3ccc(Cl)c(Cl)c3Cl)CC2)c1 | 9.37 µM (active) | 
Cc1ccnc(NC(=S)N2CCN(c3ccc(Cl)cc3Cl)CC2)c1 | 16.7 µM (active) | 
Cc1cc(C)nc(NC(=S)N2CCN(c3cc(Cl)c(Cl)cc3Cl)CC2)c1 | 21 µM (active) | 
Cc1cc(C)nc(NC(=S)N2CCN(c3nsc4ccccc34)CC2)c1 | 52.7 µM (active) | 
CN(C)c1ccc2nc(NC(=S)N3CCN(c4cccc(C(F)(F)F)c4)CC3)sc2c1 | 5.91 µM (active) | 
COC(=O)c1ccnc(NC(=S)N2CCN(c3cccc(C(F)(F)F)c3)CC2)c1 | 41.8 µM (active) | 
Cc1ccnc(NC(=S)NCCN(C)c2cccc(C(F)(F)F)c2)c1 |  | -19.2
Cc1cc(C)nc(NC(=S)N2CCN(c3ccc4nncn4c3)CC2)c1 |  | -15.5
Cc1cc(C)nc(NC(=S)N2CCN(c3cncs3)CC2)c1 | 46.9 µM (active) | 
COc1cccc(NC(=S)N2CCN(c3cc(Cl)cc(Cl)c3)CC2)n1 |  | -1.53
Cc1ccnc(NC(=S)N2CCN(c3cccc(N(C)C)c3)CC2)c1 | 59.1 µM (active) | 
Cc1ccnc(NC(=S)Nc2cccc(C(F)(F)F)c2)c1 | 16.7 µM (active) | 
COc1cccc(NC(=S)N2CCN(c3ccccc3C(F)(F)F)CC2)n1 | 26.4 µM (active) | 
Cc1cc(C)nc(NC(=S)N2CCN(c3ccc([N+](=O)[O-])cc3Cl)CC2)c1 | 9.37 µM (active) | 
FC(F)(F)c1cc(N2CCN(C(=S)Nc3cc(Cl)ccn3)CC2)cc(C(F)(F)F)c1 | 37.3 µM (active) | 
Cc1ccnc(NC(=S)N2CCN(c3cccc(C(F)(F)F)n3)CC2)c1 | 16.7 µM (active) | 
Cc1cc(C)nc(NC(=S)N2CCN(c3ccc4cn(C)nc4c3)CC2)c1 |  | -14.6
Cc1ccnc(NC(=S)N[C@H]2CCN(c3cccc(C(F)(F)F)c3)C2)c1 | 52.7 µM (active) | 
Cc1cc(C)nc(NC(=S)N2CCN(c3ccc(Cl)cc3F)CC2)c1 | 23.5 µM (active) | 
COc1ccc(NC(=S)N2CCN(c3cccc(C(F)(F)F)c3)CC2)nc1 |  | -22
Cc1ccnc(NC(=S)N2CCN(c3ccc(N)cc3)CC2)c1 |  | -18.5
Cc1ccnc(NC(=S)N2CC3CN(c4cccc(C(F)(F)F)c4)CC3C2)c1 (centres undefined) | 11.8 µM (active) | 
OCc1ccnc(NC(=S)N2CCN(c3cccc(C(F)(F)F)c3)CC2)c1 | 46.9 µM (active) | 
